Source: PubChem BioAssay
The list is not random: actives were taken first. Their share in the collection is about 3.2%.
ClpP mod: qHTS Assay for Activators of ClpP; ATP-dependent Clp protease proteolytic subunit (Bacillus subtilis (strain 168)), P80244; purified B. subtilis ClpP, FRET peptide cleavage, 20 min; Potency, µM (doses to about 57.5 µM), for the others: at the top dose activity change, negative = active; hit rate 1.9% among 340,000; AID 651965, 2013; active = well fitted falling curve with a large enough effect; inconclusive = small, poorly fitted or top-dose-only effect; inactive = no such curve, though single readings can be large or run the other way; note: the source files actives as falling curves though it sought activators and does not explain the sign; nearly all actives have a fitted effect of over 65% in size
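FRET quenching reversal measured ClpP activation: 10 microg/mL B. subtilis ClpP at pH 8 with the FRET-FV decapeptide, read at 430 nm after 320 nm excitation. The 20-min minus 0-min signal was scaled between DMSO/no-enzyme wells and ADEP (5.8 microM final).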
GLP1R ag: agonists of human GLP-1 receptor. HEK293 GLP-1R CRE-luciferase, luminescence, 4-6 h; cells express a hypersensitive GLP-1R form. Potency, µM (highest dose often 45.6 µM), for the others: at the highest dose activation, hits mostly activators. hit rate 0.007% among 380,000. AID 624172; note: % of control where 0% means no effect
Target sequence (P43220 whole entry, looked up): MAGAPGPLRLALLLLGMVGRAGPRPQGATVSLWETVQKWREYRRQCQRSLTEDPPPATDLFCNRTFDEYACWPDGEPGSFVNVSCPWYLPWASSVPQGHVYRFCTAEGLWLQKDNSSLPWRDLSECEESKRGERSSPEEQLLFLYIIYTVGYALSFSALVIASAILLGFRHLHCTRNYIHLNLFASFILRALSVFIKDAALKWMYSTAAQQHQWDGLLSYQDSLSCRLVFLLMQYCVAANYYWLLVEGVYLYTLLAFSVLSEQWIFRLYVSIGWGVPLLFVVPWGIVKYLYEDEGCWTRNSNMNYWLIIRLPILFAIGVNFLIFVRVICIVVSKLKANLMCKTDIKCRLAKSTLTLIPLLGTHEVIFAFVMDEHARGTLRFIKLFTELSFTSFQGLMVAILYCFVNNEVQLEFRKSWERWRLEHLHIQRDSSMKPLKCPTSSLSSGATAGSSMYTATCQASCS
GLP1R cytotox: cytotoxicity counter-screen for GLP-1 receptor inverse agonists; Potency, µM (titrated, usually from 38.3 µM), inactives show top-dose activity change, negative = inhibition, actives largely listed as inhibitors; hit rate 0.13% among 410,000; HEK293 cAMP-luciferase reporter cells, luminescence, 24 h;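 note: loss of luciferase light is scored as toxicity; % is set by controls: 0 for no effect and ±100 for the full control effect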
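Luminescence readout: signal drop marks cytotoxicity. Plated cells grew 12 h at 37 °C, 5% CO2, received 23 nL compound for 24 h, then got luciferase reagent, read after 12 min at RT.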
GLP1R inv ag: GLP-1 receptor (human) inverse agonism. Potency, µM (titrated, usually from 38.3 µM), inactives show at the highest dose activity change, negative = inhibition, actives largely listed as inhibitors. P43220. hit rate 1.6% among 410,000. HEK293 GLP-1R CRE-luciferase, luminescence, 24 h; GLP-1R form is constitutively active; note: % is set by controls: 0 for no effect and ±100 for the full control effect; nearly all actives have a fitted effect of over 55% in size
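Seeding at 200 cells/uL, 12 h culture, 24 hr compound treatment, then luciferase reagent and a luminescence read; cells are HEK293 stably expressing a constitutively active GLP-1R plus cAMP-responsive luciferase.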
Active calls of the source: *; ? = inconclusive; · = no result shown. Unless noted, calls come from the whole dose curve; as a rule, active = well fitted curve in the direction sought with a large enough effect; inconclusive = small, poorly fitted or top-dose-only effect, or another doubt; inactive = no such curve, though single readings can be large; an effect the other way counts as inactive or inconclusive. Potency is the fitted concentration of half-maximal effect.

SMILES	ClpP mod	GLP1R ag	GLP1R cytotox	GLP1R inv ag
OC(COc1ccccc1)CN(Cc1ccccc1)CC(O)COc1ccccc1 (centres undefined)	?	-2%	8%	?
CCCCCCCCOc1ccc(C2OC34CCCCC3C(C#N)(C#N)C2(C#N)C(=N)O4)cc1 (centres undefined)	20µM*	-5%	275%	2%
CCCN(CCC)c1ccc(/C=C/c2ccnc3ccccc23)cc1	-1%	·	·	·
Cc1c(C)n(CCc2ccccc2)c2ncnc(NCCCN(C)C)c12	·	1%	-27%	2µM*
CC(C)CC1NC(=O)N(CC(=O)NC2CCCc3ccccc32)C1=O (centres undefined)	28µM*	-1%	19%	-12%
COC(=O)c1cnc2c(C(F)(F)F)cccc2c1OC	16µM*	2%	21%	2%
COCc1cc(=O)n2[nH]c(-c3ccc(C)cc3)cc2n1	20µM*	-1%	-8%	0%
CCc1ccccc1NC(=O)CN1CCN(C(=O)C(C)NC(=O)c2ccc(Cl)cc2)CC1 (centres undefined)	16µM*	8%	-1%	0%
CC(=O)Nc1nonc1-c1nc2ccccc2n1CCC(C)C	?	1%	-13%	?
Cc1ccc(NS(=O)(=O)c2ccc(NC(=O)C(C)Sc3ccc(Cl)cc3)cc2)c(C)c1 (centres undefined)	0%	2%	12%	10µM*
Cc1cc(OCC(=O)NC(Cc2c[nH]c3ccccc23)C(=O)O)ccc1Cl (centres undefined)	0%	·	3%	8%
CCn1cc(C(=O)NCCCN2CC(C)CC(C)C2)c(=O)c2cc(S(=O)(=O)N(C)C3CCCCC3)ccc21 (centres undefined)	-5%	5%	-15%	-28%
CC[C@@H]1/C=C(\C)C[C@H](C)C[C@H](OC)[C@H]2O[C@@](O)(C(=O)C(=O)N3CCCC[C@H]3C(=O)O[C@H](/C(C)=C/[C@@H]3CC[C@H](Cl)[C@H](OC)C3)[C@H](C)[C@@H](O)CC1=O)[C@H](C)C[C@@H]2OC	·	26%	·	·
CCOC(=O)CNc1ncc([N+](=O)[O-])cc1C#N	4%	0%	-4%	25%
Cc1nc2ccccc2nc1N1CCCCC1	-4%	3%	7%	-12%
COc1ccc(NC(=S)N2CCN(S(=O)(=O)c3ccc(F)cc3)CC2)cc1	0%	-6%	-6%	-18%
Cc1nn(C)c2c1c(-c1ccccc1)cc(=O)n2CC(=O)Nc1ccccc1C(F)(F)F	?	·	1%	-4%
Cc1ccc(S(=O)(=O)N2CCN(C(=O)c3cc4c(s3)CCCC4)CC2)c(C)c1	-1%	-2%	-2%	-14%
COc1ccc(CCNC(=O)Cc2c(C)c3c(cc(C)c4c(C)coc43)oc2=O)cc1	-12%	·	-4%	8%
Cc1ccccc1S(=O)(=O)Oc1ccccc1C(=O)Oc1ccccc1	25µM*	0%	7%	0%
COc1ccc(-c2cc3ccccc3n2CC(O)CN2CCOCC2)cc1 (centres undefined)	8.9µM*	3%	-6%	?
CN(C)c1ncnc2c1C(c1ccccc1)C(C)(C)O2 (centres undefined)	32µM*	-14%	-2%	1%
CNC(=S)N/N=C(\C)c1ccccc1	0%	-3%	?	10µM*
COc1cccc(-c2nc(-c3ccc4c(c3)-c3ccccc3S4(=O)=O)c(-c3ccccc3)[nH]2)c1OC	?	-5%	283%	-16%
COc1cccc(CN2CCC(N(CCc3ccccc3)Cc3ccccc3)CC2)c1OC	-3%	-9%	-1%	10µM*
SMILES	ClpP mod	GLP1R ag	GLP1R cytotox	GLP1R inv ag
CCCN1C(=O)c2ccccc2NC1c1ccc(Cl)c(Cl)c1 (centres undefined)	4%	3%	-12%	11µM*
COc1ccc(OC)c(CCNC(=O)CCn2c(=O)c3cccn3c3ccc(F)cc32)c1	-2%	·	1%	15%
COc1ccccc1N(CC(=O)Nc1ccccc1C(F)(F)F)S(=O)(=O)c1ccc(C)cc1	0%	-2%	4%	?
CCOC(=O)CCCNC(=O)c1cncc(O)c1	32µM*	-6%	-5%	-6%
CC(C)c1cnc2c(c1SCC(=O)Nc1ccccc1C(F)(F)F)c(=O)n(C)c(=O)n2C	-1%	·	-1%	2%
CC1CC2(CCCCC2)Nc2ccc3ccccc3c21 (centres undefined)	18µM*	6%	-5%	-32%
CCCCCC1CCC(c2ccc(C(N)=O)cc2)CC1 (centres undefined)	-3%	-9%	7%	-9%
Cc1ccc(-n2nc3c(=O)n(C(C)C(=O)NCCCc4ccccc4)nc(C)c3c2C)cc1 (centres undefined)	-4%	0%	-15%	5µM*
